Screens (PubChem)
Shown are actives, neighbours in structure and some others; about 1.2% of the full set was active somewhere.
TrxR1 inh-1 – qHTS Assay for Inhibitors of Mammalian Selenoprotein Thioredoxin Reductase 1 (TrxR1): qHTS | Thioredoxin reductase 1, cytoplasmic (Rattus norvegicus), O89049 | recombinant rTrxR1, NADPH fluorescence consumption, selenite substrate | Potency, µM (top dose mostly 114 µM), without a hit: top-dose activity change, negative = inhibition, hits mostly inhibitors | 1% of 390,000 active; note: potency is the fitted concentration of half-maximal effect; % is set by controls: 0 for no effect and ±100 for the full control effect; nearly all actives have a fitted effect of over 65% in size
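Rat TrxR1 (90 nM in the dispensed reagent) was pre-reduced with 400 uM NADPH for 5 min at room temperature, then incubated with compound for 15 min. After 400 uM selenite was added, NADPH fluorescence (Ex 340/Em 450 nm) was followed for 8 min.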
GALK inh – qHTS Assay for Inhibitors of Human Galactokinase (GALK); Potency, µM (top dose mostly 57.5 µM), for the others: at the highest dose activity change, negative = inhibition, hits mostly inhibitors; P51570; Purified GALK, Kinase-Glo residual ATP luminescence; 0.007% of 270,000 active; note: potency is the fitted concentration of half-maximal effect; % is set by controls: 0 for no effect and ±100 for the full control effect
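The enzyme phosphorylates galactose (100 uM) using ATP (35 uM); inhibition is detected as higher residual ATP, quantified by bioluminescence after 1 h reaction at room temperature, pH 8.0.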
PI4K2A inh – qHTS for small molecular inhibitors of PI4K2A; Phosphatidylinositol 4-kinase type 2-alpha (Homo sapiens), Q9BTU6; purified PI4K2A, ADP-Glo luminescence, 1 h; active compounds read low; activity change, negative = inhibition, % at 76.9 µM; 0.13% of 420,000 active; AID 1346378, 2018; in the data active = activity change below about -50%; inconclusive = mostly about -30% to -49%;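 note: -100% = wells without enzyme as full effect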
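Compounds are screened against recombinant PI4K2A using PI as substrate and ATP, the latter dispensed at 300 microM. Reactions run one hour at ambient temperature before ADP-Glo detection; full inhibition defined by wells lacking enzyme.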
PKM2 activator – qHTS Assay for Activators of Human Muscle isoform 2 Pyruvate Kinase. Pyruvate kinase PKM (Homo sapiens), P14618. purified PKM2, Kinase-Glo ATP luminescence, activation; response scale: 0% is enzyme alone, no compound. 0.34% of 260,000 active. AID 1631, 2009. Potency, µM (doses to about 57.5 µM), without a hit: at the highest dose activation, most hits filed as activators; note: potency is the fitted concentration of half-maximal effect; % is set by controls: 0 for no effect and ±100 for the full control effect; nearly all actives have a fitted effect of over 55% in size
Target sequence (P14618 whole entry, looked up, canonical isoform): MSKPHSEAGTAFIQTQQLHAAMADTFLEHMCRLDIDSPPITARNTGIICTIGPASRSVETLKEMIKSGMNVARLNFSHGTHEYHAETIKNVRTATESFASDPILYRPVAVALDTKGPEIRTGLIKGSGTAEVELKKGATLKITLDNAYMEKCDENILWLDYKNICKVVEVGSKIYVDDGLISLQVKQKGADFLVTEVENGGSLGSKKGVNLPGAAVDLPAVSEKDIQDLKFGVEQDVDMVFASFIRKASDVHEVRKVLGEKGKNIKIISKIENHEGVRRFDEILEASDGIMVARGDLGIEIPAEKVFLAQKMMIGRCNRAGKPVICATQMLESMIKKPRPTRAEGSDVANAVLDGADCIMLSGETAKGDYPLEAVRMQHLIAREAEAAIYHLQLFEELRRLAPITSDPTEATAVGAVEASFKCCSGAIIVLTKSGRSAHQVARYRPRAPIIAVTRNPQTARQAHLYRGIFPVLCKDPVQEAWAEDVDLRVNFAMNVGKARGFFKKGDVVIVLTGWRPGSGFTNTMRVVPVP
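hPK-M2, >95% pure; 0.1 mM ADP / 0.5 mM PEP final; imidazole pH7.2 buffer w/ 7 mM MgCl2, 50 mM KCl; 1 h RT; Kinase-Glo lum. Intermediate enzyme activity for dual inhibitor/activator qHTS.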
TrxR1 substrate – qHTS Assay for Substrates of Mammalian Selenoprotein Thioredoxin Reductase 1 (TrxR1): qHTS. Potency, µM (top dose mostly 114 µM), inactives show top-dose activity change, negative = substrate turnover. purified TrxR1 substrate turnover, NADPH consumption readout. 0.01% of 390,000 active. Thioredoxin reductase 1, cytoplasmic (Rattus norvegicus), O89049; note: potency is the fitted concentration of half-maximal effect; % is set by controls: 0 for no effect and ±100 for the full control effect; nearly all actives have a fitted effect of over 50% in size
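Rat TrxR1, dispensed at 90 nM, was prereduced with 400 uM NADPH (final) for 5 min at ~22 deg C, then incubated with compound 15 min before 400 uM selenite. A first-read NADPH fluorescence drop versus no-compound background flagged substrates.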
GR inh – qHTS Assay for Inhibitors of Mammalian Selenoprotein Thioredoxin Reductase 1 (TrxR1): Counterassay in Glutathione Reductase (GR); shares compounds with TrxR1 inh-1; purified GR, DTNB reduction absorbance 405 nm kinetic; activity change, negative = inhibition, % at 57.1 µM; 55 tested, under 10 active
TrxR1 inh-2 – qHTS Assay for Inhibitors of Mammalian Selenoprotein Thioredoxin Reductase 1 (TrxR1): Hit Validation in Primary Screen; shares compounds with TrxR1 inh-1; recombinant TrxR1, NADPH fluorescence consumption, selenite substrate; Potency, µM, usual class: inhibitors; 50% of 55 active
TrxR1 insulin MOA – qHTS Assay for Inhibitors of Mammalian Selenoprotein Thioredoxin Reductase 1 (TrxR1): Insulin MOA Assay; shares compounds with TrxR1 inh-1; TrxR1 Trx-coupled insulin reduction, NADPH absorbance 340 nm; Potency, µM; 20% of 55 active; AID 652037, 2013;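 active = compounds with a measured potency under 100 micromolar; inconclusive = filed, but no rule given; inactive = potency at or above that, or unmeasurable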
TrxR1 inh-3 – qHTS Assay for Inhibitors of Mammalian Selenoprotein Thioredoxin Reductase 1 (TrxR1): DTNB Assay; shares compounds with TrxR1 inh-1; purified TrxR1, DTNB reduction, A412; Potency, µM; 90% of 55 active; AID 652256, 2013;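 active = a half-inhibiting concentration could be measured and was below 100 µM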
Active calls of the source: *; i = inactive; ? = inconclusive; . = not tested or not shown; [ ] = dose if it differs, or a comment. Unless noted, calls come from the whole dose curve; as a rule, active = well fitted curve in the direction sought with a large enough effect; inconclusive = small, poorly fitted or top-dose-only effect, or another doubt; inactive = no such curve, though single readings can be large; an effect the other way counts as inactive or inconclusive.

SMILES	TrxR1 inh-1	GALK inh	PI4K2A inh	PKM2 activator	TrxR1 substrate	GR inh	TrxR1 inh-2	TrxR1 insulin MOA	TrxR1 inh-3
COc1ccc(NC(=O)c2cccc([N+](=O)[O-])c2)cc1	5%[57.1 µM]	-3%	2	-2%	5%	.	.	.	.
COc1ccc([N+](=O)[O-])c(S(=O)(=O)c2ccc(Cl)cc2)n1	0.5µM*	-2%	-1	12%	-8%	-20	0.13*	26µM*	0.041µM*
O=c1cc(CO)oc(C(Nc2ccccn2)c2ccccc2Cl)c1O (stereo unspecified)	-14%	0%	-5	19%	-6%	.	.	.	.
CCOc1ccc(NC(=O)c2nc(S(=O)(=O)Cc3ccc(C)cc3)ncc2Cl)cc1	?	.	.	.	-5%	.	.	.	.
Nc1ccc(/C=C/C(=O)c2cccs2)cc1	-9%	-3%	0	-8%	2%[57.1 µM]	.	.	.	.
C#CCOCCOCCOCCNc1nc(N2CCN(C(=O)CCCCCCCCCCNC(=O)Cn3cc(CCCCCN)nn3)CC2)nc(N2CCN(C(=O)CCCCCCCCCCNC(=O)[C@@H](CCC(=O)O)n3cc(CCCCCN)nn3)CC2)n1	-56%	.	4	.	1%	.	.	.	.
COc1cc(CN2CCCCC2C(=O)Nc2ccc(Oc3ccccc3)nc2)ccc1O (stereo unspecified)	13µM*	-5%	-4	3%	1%	6	?	i	0.14µM*
O=c1c(Cl)c(Cl)cnn1Cc1nnc(-c2ccc(Cl)cc2)o1	7.1µM*	-3%	6	4%	9%	1	8.4*	i	3.4µM*
Cc1ccc(NC(=O)CCN2C(=O)c3ccccc3Sc3ncccc32)cc1	11µM*	2%	6	.	-10%	0	9.5*	i	i
O=C(CCN1C(=O)/C(=C/c2ccco2)SC1=S)Nc1ccc(O)cc1C(=O)O	?	.	-2	.	-1%[57.1 µM]	.	.	.	.
O=C(COc1ccccc1C(=O)OCC(=O)N1CCOCC1)Nc1ccc(Br)cc1	23%	.	.	.	4%	.	.	.	.
COCCN=C1S/C(=C\c2cc(C)n(-c3ccc(F)cc3F)c2C)C(=O)N1C	.	.	-2	.	.	.	.	.	.
CCc1c(C(C)S(=O)(=O)c2ccccc2)[nH]c(=O)n1CC (stereo unspecified)	1.8µM*	3%	4	-20%	-16%[57.1 µM]	-13	2.4*	4µM*	0.045µM*
C/C=C\C=C\C(=O)Nc1cccc(C2=NOC3(C2)C[C@@H](C(N)=O)N(C(=O)C(c2ccccc2)c2ccccc2)C3)c1 (stereo partly specified)	13µM*	4%	-2	?	-3%	.	.	i	i
CCN1C(Nc2ccccc2)=NC[C@@H]1Cc1ccccc1	16µM*	.	-2	0%	5%	-11	?	i	0.87µM*
Cc1ccc(CNC(=O)c2cn(C)c(=O)c3c2c2ccccc2n3C)o1	16µM*	-3%	0	?	10%	-15	?	i	1.5µM*
CC(C)N1C(=O)S/C(=C/c2ccc3c(c2)n(C)c(=O)n3C)C1=O	-14%	-3%	10	3%	5%	.	.	.	.
CN1c2ccc(-c3cccc(F)c3)cc2[C@H]2[C@H](CCN2S(=O)(=O)c2cccc(F)c2)[C@H]1CO	.	.	9	.	.	.	.	.	.
